Screening data from PubChem BioAssay.
Only some compounds are listed: those with a hit (about 5.7% of all), similar ones and a draw of the others.
hcDAF-12 act = H. contortus DAF-12 activation, primary screen. HEK293 hcDAF-12 lit1-tk-luc reporter, luminescence; 0% DMSO, 100% Δ7-dafachronic acid. activation, % at 6.8 µM. 370,000 tested, 1.4% active;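 active means activation above the mean of all tested compounds plus 3 SD, cut at about 5.5% in these data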;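 further: 100% = response to 3 µM Δ7-dafachronic acid high control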
ssDAF12 agonist = activates DAF-12 receptor from parasite S. stercoralis; activation, % at 6.8 µM; HEK293 ssDAF-12/GRIP1 lit1-tk-luc reporter, luminescence; % of 3 µM dafachronic acid response; AID 652126; 370,000 tested, 1% active;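 active means activation above the mean over all tested compounds plus 3 SD, cut at about 0.9% in these data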;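 further: 0% = DMSO-only wells and 100% = 3 µM delta7-dafachronic acid wells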
DAX1 inh-1 = inhibits human nuclear receptor DAX1; P51843; HEK293 Gal4-DAX1 luciferase reporter, luminescence; inhibition, % at 6.75 µM; 340,000 tested, 0.99% active;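 active means inhibition above the mean over all tested compounds plus 3 SD, cut at about 4.2% in these data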;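 further: 0% = DAX1-transfected cells with DMSO and 100% = empty-vector control cells with DMSO; inhibition shows as a rise in luminescence from relieved DAX1 repression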
DAX1 inh-2 = DAX1 (NR0B1) inhibition, primary screen; HEK293T StAR-luciferase reporter, SF-1/DAX-1 repression relief; inhibition, % at 6.8 µM; 370,000 tested, 1.1% active; AID 652010;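 active means inhibition above the mean over all tested compounds plus 3 SD, cut at about 3.6% in these data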;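 further: 0% = DAX-1 cells with DMSO and 100% = cells lacking DAX-1 with DMSO; higher inhibition means more luminescence from relief of DAX-1 repression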
hgDAF12 agonist = activates the H. glycines DAF-12 receptor ligand-binding domain | HEK293 GAL4-hgDAF12 UAS-luciferase reporter, agonist luminescence; normalized to butyrate control | activation, % at 6.8 µM | 370,000 tested, 1.8% active | AID 687014;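 active means activation above a cutoff set at the mean of all screened compounds plus 3 SD, cut at about 10% in these data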;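 further: 0% = DMSO wells and 100% = sodium butyrate wells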
AHR act = human AHR activation | P35869 | AID 2796 | 320,000 tested, 2.5% active | activation, % at 5 µM | AHR-responsive luciferase reporter cells, luminescence; in the data active means activation above about 47%;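 further: 0% = vehicle wells and 100% = reference agonist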
AHR act confirm = confirmation of human aryl hydrocarbon receptor activators. shares compounds with AHR act. human cells, AHR-responsive luciferase reporter, luminescence. activation, % at 9 µM. 2,300 tested, 87% active. AID 2845; in the data active means activation above about 49%;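 further: HepG2 hepatoma cells carrying a DRE-driven firefly luciferase reporter; 0% = vehicle wells and 100% = reference agonist wells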
PXR act counter = activates human PXR in AHR activator counter-screen; cell-based PXR reporter, luciferase luminescence; AID 434939; 2,300 tested, 88% active; activation, % at 11.6 µM; shares compounds with AHR act; in the data active means activation above about 11%;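 further: human hepatoma DPX-2 cells expressing full-length human PXR; 0% = DMSO and 100% = reference agonist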
Target sequence (O75469 whole entry, looked up): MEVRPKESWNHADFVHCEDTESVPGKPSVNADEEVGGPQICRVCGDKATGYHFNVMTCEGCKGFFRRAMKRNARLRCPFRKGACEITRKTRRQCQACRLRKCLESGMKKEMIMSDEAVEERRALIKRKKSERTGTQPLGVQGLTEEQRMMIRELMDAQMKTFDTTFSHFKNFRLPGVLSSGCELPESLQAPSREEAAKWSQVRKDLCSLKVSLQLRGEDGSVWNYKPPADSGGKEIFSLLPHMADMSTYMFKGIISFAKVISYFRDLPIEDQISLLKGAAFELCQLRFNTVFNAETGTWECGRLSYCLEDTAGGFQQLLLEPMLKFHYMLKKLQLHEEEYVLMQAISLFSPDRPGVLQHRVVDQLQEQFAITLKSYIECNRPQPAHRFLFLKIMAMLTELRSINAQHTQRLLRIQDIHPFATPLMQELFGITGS
* = called active by the depositor; nt = not tested or not shown; ! = a repeat was not active.

SMILES	hcDAF-12 act	ssDAF12 agonist	DAX1 inh-1	DAX1 inh-2	hgDAF12 agonist	AHR act	AHR act confirm	PXR act counter
Cc1[nH]c2ccccc2c1C(=O)C(=O)N1CCCc2ccccc21	-1	-1	0	-1	-4	12	nt	nt
O=C(Nc1ccccc1NC(=O)c1csnn1)c1csnn1	1	-1	1	0	1	1	nt	nt
Cc1cc(C)n2nc(N)c(N=Nc3ccc(Cl)cc3)c2n1	-3	-1	1	0	1	109*	98*	31*
COC(=O)C1=C(C)N(C)C(=NCc2ccc(OC)cc2)NC1c1cccc(C(F)(F)F)c1 (stereo not drawn)	-2	-1	nt	1	0	nt	nt	nt
CC(=O)Nc1cccc(NC(=O)c2cccc3cccnc23)c1	0	-2	-1	0	1	124*	101*	56*
COc1nccnc1NS(=O)(=O)c1ccc(NC(=O)c2cccc(C)c2)cc1	-2	-1	2	0	-1	1	nt	nt
O=C(/C=C/c1cn(-c2ccccc2)nc1-c1cccs1)NCCN1CCOCC1	-2	-2	-1	-2	5	3	nt	nt
O=C1CC(SCc2nc3ccccc3[nH]2)C(=O)N1c1ccc(Cl)cc1 (stereo not drawn)	0	0	-1	0	1	16	nt	nt
O=[N+]([O-])c1cccc(/C([O-])=C(/C(=S)Nc2ccccc2)[n+]2ccccc2)c1	5	0	0	1	4	83*	43	159*
COCCNC(=O)CN1CCOc2ccccc21	2	-1	0	0	2	6	nt	nt
CC(/C=N/Nc1nc(C)cc(=O)[nH]1)=C\c1ccccc1	0	-1	-1	0	-2	8	nt	nt
O=c1c([N+](=O)[O-])cn(Cc2ccccc2)c(=O)n1Cc1ccccc1	-4	-3	1	-3	-9	nt	nt	nt
O=C(Cc1ccccc1)NCC1CCCO1 (stereo not drawn)	-1	-1	0	0	0	-2	nt	nt
O=c1c2ccccc2[nH]c(=S)n1CCC1=CCCCC1	2	-1	3	0	0	113*	125*	24*
CC1CCc2nc(NC(=O)c3ccco3)sc2C1 (stereo not drawn)	0	-2	-5	-1	-5	-11	nt	nt
O=C(CSc1nc2c([nH]c3ccccc32)c(=O)n1-c1ccccc1F)NCC1CCCO1 (stereo not drawn)	5	1	0	-1	3	96*	98*	112*
Cc1cc(=O)oc2cc(OCCc3ccccc3)ccc12	4	0	-1	0	2	81*	140*	21*
CC(NC(=O)C(=O)NN=C1CCCCCCCCCCC1)c1ccccc1 (stereo not drawn)	0	0	2	0	4	3	nt	nt
O=C(Nc1cccc(-c2cn3ccsc3n2)c1)c1ccccc1	-1	-1	-1	-1	-1	82*	72*	14*
Fc1ccccc1Nc1nc2ccccc2n2nnnc12	1	1.1*	1	0	5	96*	74*	11*
CCOC(=O)Cc1cc(-c2ccc(O)cc2)nc2ccc3ccccc3c12	-1	-1	-1	-2	0	102*	92*	nt
CC(C)c1ccc(S(=O)(=O)/N=C2\C=C(NS(=O)(=O)c3ccccc3)C(=O)c3ccccc32)cc1	3	1	-1	0	-2	83*	20	130*
CN(C)CCN(C)Cc1ccccc1Sc1cccc2ccccc12	-1	-1	1	0	-1	2	nt	nt
O=C1c2cccc3cccc(c23)C(=O)N1CCN1CCN(C(=S)Nc2ccccc2)CC1	-2	-1	0	-1	0	98*	101*	98*
COc1ccccc1N=CC1=C(O)CC(c2ccccc2)CC1=O (stereo not drawn)	-1	-1	0	0	1	100*	94*	13*
SMILES	hcDAF-12 act	ssDAF12 agonist	DAX1 inh-1	DAX1 inh-2	hgDAF12 agonist	AHR act	AHR act confirm	PXR act counter
O=C(Nc1cc(S(=O)(=O)N2CCOCC2)ccc1N1CCCC1)c1cccnc1Cl	-2	-1	-1	0	-1	0	nt	nt
C/C(=N\NC(=O)c1cccc([N+](=O)[O-])c1)c1cccs1	1	-1	4.9*	1	6	81*	79*	31*
O=C(CSc1nnc(-c2ccccc2)n1-c1ccc(Cl)cc1)Nc1ccc(OCc2ccccc2)cc1	1	-1	nt	0	-1	nt	nt	nt
CCCN1Cc2cccc(C(=O)NCc3ccc4c(c3)OCO4)c2C1=O	0	-1	-1	-2	2	80*	50*	141*
CCc1nc(Nc2ccccc2F)c2oc3ccccc3c2n1	0	-1	1	-1	0	94*	95*	42*
Cc1nc(NC(=O)c2ccc(Cl)cc2)nc2cc3c(cc12)OCO3	3	-1	-1	0	-4	91*	71*	17*
C=CC[C@H]1c2ccccc2[C@H]2N3N=Cc4ccccc4[C@H]3[C@H](CCCC)C(=O)N2N1C(=O)NCc1ccccc1	0	-1	nt	-1	-1	nt	nt	nt
COc1ccccc1/C=N/Nc1nncc2ccccc12	1	0	1	3	9	8	nt	nt
O=C(NC(=S)Nc1ccccc1N1CCCC1)c1cccc(F)c1	3	1	-1	0	-1	80*	91*	43*
Cc1c(Cc2ccc3c(c2)OCO3)sc(NC(=O)c2cccc3ccccc23)c1C(N)=O	-1	-1	-1	0	-3	103*	60*	58*
CCOC(=O)c1c(C)[nH]c(C)c1C(=O)CSc1nc2ccccc2n1CCC#N	0	-2	0	0	-6	99*	5	79*
CCn1cnc2cc(NCc3ccc(Cl)cc3)ccc21	4	0	3	1	9	99*	98*	32*
CC12CCC(C(=O)OC3CCCCC3)(OC1=O)C2(C)C (stereo not drawn)	1	-1	0	0	-2	-2	nt	nt
CC(=O)n1cc([C@H]2C=C(C(=O)NCc3ccccc3)O[C@@H](OCCCCO)C2)c2ccccc21	0	-1	0	-1	1	87*	106*	61*
Clc1ccc(C2=Nc3cc(Cl)ccc3OC2)cc1	2	0	2	1	6	104*	129*	6
COc1cc(NC(=O)c2ccccc2)c(OC)cc1NC(C)=O	0	-1	1	0	-3	86*	113*	11*
Nc1nnc(-c2ccccc2F)s1	1	-1	nt	1	3	6	nt	nt
